Screen size: about 3,600 compounds; about 900 (25%) were called active. How the calls were made is not given here. A selection follows. Measured potencies and affinities stand elsewhere.
Each compound was assayed against Protein Tat (Human immunodeficiency virus type 1 group M subtype B (isolate HXB2)) (UniProt P04608) (assay: inhibitors of Tat binding to TAR RNA, dose response, counter-screen for Vif-APOBEC3G degradation inhibitor project, biochemical, fluorescence polarization, FAM-labeled TAR RNA (AID 1117361)). Settings: outcome: dose series up to 100 µM unless noted; series mostly up to 100 µM.

Row | SMILES | outcome
1 | CC(C)C(NC(N)=O)C(=O)NC1CCCCC1 (centres undefined) | inactive
2 | O=C(O)c1cccc(CSc2nnc(COc3ccccc3)o2)c1 | inactive
3 | COc1cc2c(cc1OC)C(=O)C(Br)CC2 (centres undefined) | inactive
4 | COc1cc(NC(=O)NCCN2CCN(c3ccc(Cl)cc3)CC2)ccc1C | inactive
5 | COc1cc(CCC(=O)Nc2cccc(C(F)(F)F)c2)cc(OC)c1OC | inactive
6 | Cc1ccc(NS(=O)(=O)c2ccc(OCC(=O)Nc3cccc([N+](=O)[O-])c3)c(C)c2)cc1 | inactive
7 | CCNC(=S)Nc1ccc(N(c2ccccc2)C(C)C)cc1 | inactive
8 | O=C(Cn1cnc2c(nnn2Cc2ccc(Cl)cc2)c1=O)NCc1ccco1 | inactive
9 | CCOC(=O)c1cc2c(n(-c3ccccc3)c1=O)CC(C)(C)CC2=O | inactive
10 | CC1Cc2ccccc2N1Cc1nc2cc(C(F)(F)F)ccc2c(=O)[nH]1 (centres undefined) | inactive
11 | CC1Cc2ccccc2N1C(=O)C1CCN(S(=O)(=O)Cc2ccccc2)CC1 (centres undefined) | inactive
12 | CCOc1cccc(C(=O)Nc2ccccc2OC(F)F)c1 | inactive
13 | CCC1(CC)C(=O)NC(=O)NC1=NCCc1ccc(O)cc1 | inactive
14 | Cc1noc(C)c1S(=O)(=O)Nc1ccc2c(c1)C(=O)N([C@@H](C)CO)C[C@H](C)[C@@H](CN(C)Cc1ccc(C(F)(F)F)cc1)OCCCC[C@H](C)O2 | inactive
15 | COc1cccc(-c2nc(-c3cccs3)no2)c1 | inactive
16 | CCCCCOc1ccc(C2C(C(C)=O)=C(C)Nc3ncnn32)cc1OC (centres undefined) | inactive
17 | Cc1ccc(NC(=O)CCCCCC2NC(=O)NC2C)cc1 (centres undefined) | inactive
18 | N#Cc1ccccc1NC(=O)CNc1ccc(Cl)c(C(F)(F)F)c1 | inactive
19 | CC1CC(C)CN(C(=O)CSCC(=O)O)C1 (centres undefined) | inactive
20 | CC(C)C(c1nnnn1C1CCCCC1)N1CCN(c2ncccn2)CC1 (centres undefined) | inactive
21 | O=C(CSc1c(Cl)cccc1Cl)N1CCC(c2nc3ccccc3s2)CC1 | inactive
22 | CCN1CCC(=NNC(=O)CC23CC4CC(CC(C4)C2)C3)CC1 | inactive
23 | CCCCCCNS(=O)(=O)c1ccccc1Br | inactive

Row | SMILES | outcome
24 | CCCC1(C(=O)O)NC(c2ccc(OC)cc2O)C2C(=O)N(c3ccc(OC)cc3)C(=O)C21 (centres undefined) | inactive
25 | Cc1cccc2sc(NNC(=O)c3ccc(S(=O)(=O)N4CC(C)CC(C)C4)cc3)nc12 (centres undefined) | inactive
26 | Cc1cc(NC(=O)CC(CN(C)S(=O)(=O)c2ccccc2)c2ccccc2)no1 (centres undefined) | inactive
27 | COc1cccc(-c2nnc(SCC(=O)N3CCOCC3)o2)c1 | inactive
28 | Cc1occc1-c1nnc(SCC(=O)N(C)C)o1 | inactive
29 | COc1ccc(N(C(=O)c2ccccc2OC)C2C=CS(=O)(=O)C2)c(OC)c1 (centres undefined) | inactive
30 | COc1ccc(S(=O)(=O)N(CC(=O)O)c2ccccn2)cc1 | inactive
31 | Cn1ccnc1Sc1ccc(/C=N/NC(=O)c2ccccc2O)cc1[N+](=O)[O-] | inactive
32 | O=[N+]([O-])c1ccccc1NC(=S)N/N=C/c1ccc(O)c(O)c1 | inactive
33 | Cc1cc(NC(=O)Cn2cnc3c(nnn3-c3cccc(F)c3)c2=O)no1 | inactive
34 | C/C(=N\OCC(=O)NC12CC3CC(CC(C3)C1)C2)c1cc2ccccc2o1 | inactive
35 | CC1CCC(NC(=O)CCS(=O)(=O)c2ccc3c(c2)CCN3C(=O)C2CC2)CC1 (centres undefined) | inactive
36 | CN1CCN(NC(=O)c2ccc(S(=O)(=O)N3CC4(C)CC3CC(C)(C)C4)cc2)CC1 (centres undefined) | inactive
37 | COc1cc(NC(=O)CCn2c(=O)[nH]c3ccsc3c2=O)cc(OC)c1 | inactive
38 | O=C(O)CCCCC1SCC2NC(=O)NC21 (centres undefined) | inactive
39 | CCCN(CCC)CCCNC(=O)c1cn(CCOC)c(=O)c2c1c1ccccc1n2C | inactive
40 | Cc1cc(NC(=O)C2CCCC2)n(-c2nc3ccccc3[nH]2)n1 | inactive
41 | O=C1CCCCC1Oc1ccc2ccc(=O)oc2c1 (centres undefined) | inactive
42 | Cc1cc(-c2[nH]nc3c2C(c2cccc(O)c2)C(C#N)=C(N)O3)c(C)s1 (centres undefined) | inactive
43 | CSc1ccc(C2C(C#N)=C(N)Oc3c2ccc(=O)c2c(C)oc(C)c32)cc1 (centres undefined) | inactive
44 | N=C(N)c1ccc(N=Nc2c(O)ccc3c2[nH]c2ccccc23)cc1 | inactive
45 | CCOC(=O)CSc1nc(CC)nc2ccccc12 | inactive
46 | CCOC(=O)c1cc2ccc(OC)c(OC)c2c(=O)s1 | inactive

Row | SMILES | outcome
47 | CC(c1nnnn1C1CCCCC1)N(Cc1ccccc1)Cc1cccnc1 (centres undefined) | inactive
48 | Cc1cccc(C(=O)Nc2nnc(Cc3c[nH]c4ccccc34)s2)c1 | inactive
49 | CC(=O)c1ccc(S(=O)(=O)Nc2cccc(-c3ccc(N4CCOCC4)nn3)c2)cc1 | inactive
50 | CCNS(=O)(=O)c1ccc(-c2ccc(-n3cnnn3)cc2)cc1 | inactive
51 | CCC(C)n1c(-c2cccc(S(=O)(=O)N3CCOCC3)c2)n[nH]c1=S (centres undefined) | inactive
52 | O=C(Oc1cccnc1)c1ccc(Cl)cc1 | inactive
53 | Cc1ccc(S(=O)(=O)N2CCCC2C(=O)N(C)Cc2cccs2)cc1 (centres undefined) | inactive
54 | Cc1cc(O)c(C(C)C)cc1NC1=NS(=O)(=O)c2ccccc21 | inactive
55 | CCCCS(=O)CC(O)COCC (centres undefined) | inactive
56 | Cc1cc(Cl)c(S(=O)(=O)NCC2CCCO2)cc1OCC(=O)NC1CCCCC1 (centres undefined) | inactive
57 | CC(C)(C)c1ccccc1OCCOCCSc1ncccn1 | inactive
58 | O=C(CCCc1ccccc1)N1CCN(c2ccc([N+](=O)[O-])cc2)CC1 | inactive
59 | CC(C)OC(=O)/C(=C\C=C\c1ccccc1)NC(=O)c1ccccc1 | inactive
60 | O=C(CCc1ccc(S(=O)(=O)N2CCOCC2)cc1)OCc1nc2ccccc2s1 | inactive
61 | O=C1c2ccccc2C(Nc2ccc(F)c(Cl)c2)N1c1ccccn1 (centres undefined) | inactive
62 | CCn1c(SCC(=O)n2c(C)c(C)c3ccccc32)nnc1-c1ccco1 | inactive
63 | NC(=O)c1ccccc1NC(=O)/C=C/c1ccc(Cl)cc1 | inactive
64 | CCCCC(=O)Nc1ccc(NC(=O)c2ccc3c(c2)OCO3)cc1OC | inactive
65 | CCn1c(-c2csc(-c3ccc(Cl)cc3)n2)n[nH]c1=S | inactive
66 | COc1ccc(N2CCC(CNS(=O)(=O)c3cccc(C(F)(F)F)c3)C2)cc1 (centres undefined) | inactive
67 | COc1ccc(NC(=O)CN2CCN(c3ccc(F)cc3)CC2)cc1Cl | inactive
68 | COc1ccc(-c2nc(C#N)c(NCc3ccccc3Cl)o2)cc1OC | inactive
69 | O=C(c1cccc(C(F)(F)F)c1)C1CCCN(C(=O)CCCN2CCCC2=O)C1 (centres undefined) | inactive

— PubChem BioAssay AID1117361 (Southern Research Institute, 2015)
